# In PubChem BioAssay AID540345 (The Scripps Research Institute Molecular Screening Center, 2011):
# Values without a mark were called inactive. How the calls were made is not given here.
# Test system: Phorbol Ester
# Test: selectivity profile over receptors, transporters, CYPs – biochemical, Ricerca HitProfilingScreen, CYP450, set 2, selectivity assay for GPR7 antagonist project, profiling panel (AID 540345)
# Details: Ricerca radioligand binding/CYP panel, at 10 µM, active compounds read high
smiles,measurement,value
COc1ccc(Oc2c(Cl)cnn(C3c4ccccc4-c4ccccc43)c2=O)cc1,inhibition,0%
